Measurements taken from PubChem BioAssay.
Several values for one entry are separate records, joined by “and”; a condition that tells them apart may be missing. Equal values may be shown once. Inconclusive results are not listed. Activity calls are given as the source filed them. Rule as the data show it, unless noted: active = parasite load remaining mostly below about 12% (no sharp cut-off); inactive = mostly above about 10%.

What was measured:
[1] = target: ATP-dependent translocase ABCB1 (Homo sapiens) (UniProt P08183); assay: MDR1 (ABCB1) efflux transporter inhibition, cell-based (AID 377; in the data active = fluorescence slope change above about 50%); settings: MDR1-expressing cells, fluorescent substrate accumulation slope; stronger effect = higher value; concentration not given here
[2] = hESC survival regulators, cell-based (AID 493140; call rule not given here;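 also: cells exposed to compounds for four days before counting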); settings: human embryonic stem cell survival screen; stronger effect = higher value
[3] = liver-stage malaria parasite growth inhibition, primary screen, cell-based, HepG2, luciferase luminescence, HepG2 viability (AID 624349);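 also: 100% = mean of DMSO negative control wells on the same plate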; settings: P. berghei liver stage in HepG2, luciferase luminescence, concentration not given here; parasite load remaining: stronger effect = lower value; viability: measured here: HepG2 viability without parasites
[4] = stimulators of nuclear beta-catenin in C2C12, primary screen, imaging, WNT3A-conditioned medium, mouse C2C12, NPC library (AID 1117326; in the data active = nuclear beta-catenin stimulation mostly above about 4.2%, no sharp cut-off; inactive = mostly below about 10%; also: reference of the scale not given here); settings: stronger effect = higher value
[5] = stimulators of insulin release from INS-1E, primary screen, cell-based, 5 mM glucose, NPC library (AID 1117329;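 active = compound raises insulin release from rat beta cells at 5 mM glucose, no numeric limit stated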; also: reference of the scale not given here); settings: rat INS-1E insulin secretion, at 10 µM, stronger effect = higher value
[6] = growth inhibition of GSK3B-pretreated HCT116 cells – cell-based, CellTiter-Glo, 0.2 to 20 µM (AID 1117336;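 active = compounds lowering colon cancer cell viability after pretreatment blocking the GSK3B kinase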); settings: HCT116 viability after GSK3B inhibitor, at 20 µM, stronger effect = higher value
[7] = inhibition of endothelial tube formation, primary screen, imaging, VEGF stimulated, CD31 staining, tube area, NPC library (AID 1117340;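 active = compound that reduces growth-factor-driven endothelial tube area in a mixed cell culture, no cutoff stated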); settings: VEGF-stimulated ADSC/ECFC co-culture, at 10 µM, stronger effect = higher value
[8] = glucagon-like peptide 1 release enhancers, primary assay, NCI-H716 cell line, NPC library (AID 1117341;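 active = compound raises GLP1 secretion from the human gut endocrine cells, with no numeric limit stated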; also: reference of the scale not given here); settings: NCI-H716 cells, at 10 µM, stronger effect = higher value
[9] = HCT116 colon cancer cell growth inhibition, primary screen, CellTiter-Glo luminescence, NPC library (AID 1117342;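 active = compounds that lower survival of HCT116 colon cancer cells in the luminescence readout, no numeric limit stated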); settings: at 20 µM (top of the series)
[10] = CellTiter-Glo luminescent readout of SW480 viability loss, NPC library primary (AID 1117343;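 active = compounds that lower viability of the colon cancer cells in the luminescence readout, with no numeric limit stated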); settings: CellTiter-Glo luminescence; at 20 µM (top of the series) unless noted
[11] = decreased DLD-1 cellular survival, CellTiter-Glo luminescent readout, NPC compound collection, primary HTS (AID 1117346;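 active = compounds that lower survival of DLD-1 colon cancer cells in the luminescence readout, no cutoff given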); settings: DLD-1 viability, CellTiter-Glo luminescence; at 20 µM (top of the series)
[12] = sensitizers of A549 cells to miR-34 induction, primary screen, imaging, A549 dox-inducible miR-34, nuclei and caspase counts (AID 1347080;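 active = compounds whose cell count with miR-34 switched on is under 0.7 times the count with it off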); settings: A549 miR-34 inducible, Hoechst nuclei count, 48 h
[13] = survival rescue of mitochondrial mutant cells in low glucose, primary screen, MELAS cybrids, Rieske KO mouse fibroblasts, CellTiter-Glo (AID 1508586;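 active = mean z-score across replicates of 1.96 or higher in either the MELAS or the Rieske mutant cell line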;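 also: z relative to plate mean and SD of compound and empty wells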)
[14] = circadian clock period modulators, cell-based, LOPAC library, luminescence reporter (AID 2774; call rule not given here;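 also: values are relative to mean of DMSO wells on each plate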); settings: circadian reporter cells, at 7 µM, actives lie on both sides
[15] = viability rescue of complex I mutant cybrids, primary screen, cell-based, galactose medium, ATP luminescence (AID 1645843;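 active = z-score of at least 1.8 in each of two replicates, scored against plate mean and spread of sample wells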;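 also: positive z means more ATP and so rescue of galactose-driven cybrid death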); settings: complex I mutant cybrid cells, 72 h, stronger effect = higher value
[16] = target: NAD(+) hydrolase SARM1 (Homo sapiens) (UniProt Q6SZW1); assay: SARM1 TIR NADase inhibitors, cell lysate, NAD-Glo luminescence (AID 1508614;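 active = compound whose remaining NAD level is above about 45 nM, limit read from the data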;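 also: higher remaining NAD means stronger inhibition of SARM1 NADase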); settings: SAM-TIR HEK293T lysate NADase, at 1 µM, stronger effect = higher value
[17] = stronger effect = lower value, cell number ratio, induced over uninduced
[18] = measured here: relative caspase fold change +Dox/-Dox
[19] = measured here: total cells with miR-34 induction, stronger effect = lower value
[20] = measured here: total cells without miR-34 induction
[21] = MELAS cybrid survival, CellTiter-Glo 48 h, stronger effect = higher value
[22] = Rieske KO mouse fibroblast survival, CellTiter-Glo 72 h

Chain of ATP-dependent translocase ABCB1 (Homo sapiens) (P08183 whole entry, looked up): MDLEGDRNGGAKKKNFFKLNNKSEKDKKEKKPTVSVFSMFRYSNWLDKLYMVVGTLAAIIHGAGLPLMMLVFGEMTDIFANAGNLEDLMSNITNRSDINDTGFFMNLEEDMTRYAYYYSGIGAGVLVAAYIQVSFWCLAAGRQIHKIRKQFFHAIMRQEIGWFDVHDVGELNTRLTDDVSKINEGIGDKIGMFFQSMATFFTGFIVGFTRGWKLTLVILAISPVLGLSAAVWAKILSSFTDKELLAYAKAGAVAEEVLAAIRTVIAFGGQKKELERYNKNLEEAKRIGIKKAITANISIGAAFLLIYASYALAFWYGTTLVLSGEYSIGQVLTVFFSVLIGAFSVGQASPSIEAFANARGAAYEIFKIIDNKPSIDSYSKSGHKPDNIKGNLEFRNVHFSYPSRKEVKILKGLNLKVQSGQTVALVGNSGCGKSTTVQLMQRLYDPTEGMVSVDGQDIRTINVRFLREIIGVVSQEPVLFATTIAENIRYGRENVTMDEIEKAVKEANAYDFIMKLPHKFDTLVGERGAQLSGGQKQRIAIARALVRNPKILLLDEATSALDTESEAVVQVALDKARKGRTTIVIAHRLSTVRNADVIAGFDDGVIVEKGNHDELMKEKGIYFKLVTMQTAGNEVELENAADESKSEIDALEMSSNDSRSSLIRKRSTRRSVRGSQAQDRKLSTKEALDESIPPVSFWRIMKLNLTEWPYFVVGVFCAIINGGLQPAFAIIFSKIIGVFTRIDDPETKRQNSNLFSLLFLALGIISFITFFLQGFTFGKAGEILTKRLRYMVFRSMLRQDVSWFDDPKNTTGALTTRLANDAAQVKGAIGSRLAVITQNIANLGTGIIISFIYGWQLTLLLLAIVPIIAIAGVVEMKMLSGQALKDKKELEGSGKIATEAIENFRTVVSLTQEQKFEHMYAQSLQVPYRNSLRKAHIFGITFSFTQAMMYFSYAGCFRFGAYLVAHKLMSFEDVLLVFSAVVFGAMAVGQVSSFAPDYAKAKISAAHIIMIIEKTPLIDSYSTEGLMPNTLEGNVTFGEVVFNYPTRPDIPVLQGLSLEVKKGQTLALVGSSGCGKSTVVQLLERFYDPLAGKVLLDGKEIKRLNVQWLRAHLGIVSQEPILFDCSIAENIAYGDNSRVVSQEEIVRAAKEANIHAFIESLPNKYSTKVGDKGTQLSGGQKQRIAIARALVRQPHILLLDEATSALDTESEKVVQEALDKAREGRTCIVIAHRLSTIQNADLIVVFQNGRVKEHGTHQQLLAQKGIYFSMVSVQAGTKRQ
Chain of NAD(+) hydrolase SARM1 (Homo sapiens) (Q6SZW1 whole entry, looked up): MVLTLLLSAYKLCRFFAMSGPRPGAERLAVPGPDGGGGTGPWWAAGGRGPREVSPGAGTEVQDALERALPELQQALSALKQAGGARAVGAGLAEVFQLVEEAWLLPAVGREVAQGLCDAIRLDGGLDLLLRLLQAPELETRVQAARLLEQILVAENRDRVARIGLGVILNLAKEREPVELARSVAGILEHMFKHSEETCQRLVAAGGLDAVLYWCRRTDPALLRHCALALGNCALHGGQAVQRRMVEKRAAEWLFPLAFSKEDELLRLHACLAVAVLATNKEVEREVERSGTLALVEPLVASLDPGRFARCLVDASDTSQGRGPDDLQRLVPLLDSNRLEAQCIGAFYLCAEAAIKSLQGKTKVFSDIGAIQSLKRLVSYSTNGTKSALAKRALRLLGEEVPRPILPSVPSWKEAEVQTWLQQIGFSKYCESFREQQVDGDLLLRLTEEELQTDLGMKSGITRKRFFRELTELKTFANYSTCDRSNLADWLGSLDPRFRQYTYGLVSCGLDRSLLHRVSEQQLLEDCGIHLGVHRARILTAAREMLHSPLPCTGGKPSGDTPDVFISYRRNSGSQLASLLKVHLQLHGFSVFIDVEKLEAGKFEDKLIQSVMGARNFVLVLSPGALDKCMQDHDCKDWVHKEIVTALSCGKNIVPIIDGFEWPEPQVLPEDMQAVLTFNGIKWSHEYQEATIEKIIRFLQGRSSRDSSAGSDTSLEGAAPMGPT

With `CN1CCCC(CC2c3ccccc3Sc3ccccc32)C1` (stereo not drawn) the fluorescence slope change [1] was 182% (active), the survival [2] was 1.75 (inactive) and the parasite load remaining [3] was 16% (inactive) and 60.9% (inactive). For the same compound, the viability [3] was 59.4% and 67.6%, the nuclear beta-catenin stimulation ([4]; at 10 µM) was 0.2% (inactive) and the nuclear beta-catenin stimulation ([4]; stimulation, at 2 µM) was 1.3%. For the same compound, the insulin secretion stimulation [5] was 20.3% (active), the viability decrease [6] was 45.1% (inactive) and the tube area decrease [7] was 54.2% (active). The GLP1 secretion stimulation [8] was 20% (active), the inhibition of viability [9] was 86% (active) and the viability decrease (inhibition) [10] was 110% (active). The viability decrease (inhibition) [11] was 77.8% (active), the fold change [12, 17] was 0.892 (inactive) and the fold change [12, 18] was 1.45. For the same compound, the cell count [12, 19] was 6900, the cell count [12, 20] was 7740 and the z-score [13, 21] was -0.486 (inactive). For the same compound, the z-score [13, 22] was 0.0453.

For `CC(C)NC[C@@H](O)COc1ccc(CC(N)=O)cc1`, the period change [14] was 0.075 h (inactive), the survival [2] was 2.17 (inactive) and the parasite load remaining [3] was 88.2% (inactive). The viability [3] was 111%, the nuclear beta-catenin stimulation ([4]; at 10 µM) was 0.1% (inactive) and the nuclear beta-catenin stimulation ([4]; stimulation, at 2 µM) was 1.2%. For the same compound, the insulin secretion stimulation [5] was -1.9% (inactive), the viability decrease [6] was -4.35% (inactive) and the tube area decrease [7] was -23.3% (inactive). For the same compound, the GLP1 secretion stimulation [8] was 3.3% (inactive), the inhibition of viability [9] was 1.1% (inactive) and the viability decrease (inhibition) [10] was 11.3% (inactive). For the same compound, the viability decrease (inhibition) [11] was -7% (inactive), the fold change [12, 17] was 0.872 (inactive) and the fold change [12, 18] was 1.15. The cell count [12, 19] was 9650, the cell count [12, 20] was 11100 and the z-score [13, 21] was 0.458 (inactive). The z-score [13, 22] was -0.0401.

In the case of `NC(=O)OCC(O)COc1ccc(Cl)cc1` (stereo not drawn), the fluorescence slope change [1] is reported as 58.8% (active), the survival [2] is reported as 16.6 (inactive) and the parasite load remaining [3] is reported as 52.4% (inactive) and 99.4% (inactive). For the same compound, the viability [3] was 46% and 92.9%, the nuclear beta-catenin stimulation ([4]; at 10 µM) was -1.4% (inactive) and the nuclear beta-catenin stimulation ([4]; stimulation, at 2 µM) was -0.6%. For the same compound, the insulin secretion stimulation [5] was 1.2% (inactive), the viability decrease [6] was 0.2% (inactive) and the tube area decrease [7] was -23.7% (inactive). For the same compound, the GLP1 secretion stimulation [8] was -0.6% (inactive), the inhibition of viability [9] was 8.4% (inactive) and the viability decrease (inhibition) [10] was 4.1% (inactive). For the same compound, the viability decrease (inhibition) [11] was 11.4% (inactive), the fold change [12, 17] was 0.864 (inactive) and the fold change [12, 18] was 2.23. The cell count [12, 19] was 8110, the cell count [12, 20] was 9380 and the z-score [13, 21] was -0.968 (inactive). For the same compound, the z-score [13, 22] was -0.0882.

For `CN1CCN(CCCN2c3ccccc3Sc3ccc(S(=O)(=O)N(C)C)cc32)CC1`, the fluorescence slope change [1] was 52.4% (active), the survival [2] was 4.08 (inactive) and the parasite load remaining [3] was 35.2% (inactive) and 94.1% (inactive). The viability [3] was 47.9% and 85.3%, the nuclear beta-catenin stimulation ([4]; at 10 µM) was 33.2% (inactive) and the nuclear beta-catenin stimulation ([4]; stimulation, at 2 µM) was 0.3%. The insulin secretion stimulation [5] was 12.3% (inactive), the viability decrease [6] was 99.5% (active) and the tube area decrease [7] was 108% (active). For the same compound, the GLP1 secretion stimulation [8] was -2.9% (inactive), the inhibition of viability [9] was 99.9% (active) and the viability decrease (inhibition) [10] was 103% (active). The viability decrease (inhibition) [11] was 95% (active), the fold change [12, 17] was 0.928 (inactive) and the fold change [12, 18] was 1.43. For the same compound, the cell count [12, 19] was 7890, the cell count [12, 20] was 8500 and the z-score [13, 21] was 0.365 (inactive). It also gave a z-score [13, 22] of 0.522.

In the case of `CN(Cc1ccc(C(C)(C)C)cc1)Cc1cccc2ccccc12`, the parasite load remaining [3] is reported as 43.3% (inactive), the viability [3] is reported as 140% and the nuclear beta-catenin stimulation ([4]; at 10 µM) is reported as -1.4% (inactive). For the same compound, the nuclear beta-catenin stimulation ([4]; stimulation, at 2 µM) was -0.7%, the insulin secretion stimulation [5] was -1% (inactive) and the viability decrease [6] was 37.6% (inactive). The tube area decrease [7] was 7.1% (inactive), the GLP1 secretion stimulation [8] was -4% (inactive) and the inhibition of viability [9] was 50.7% (active). For the same compound, the viability decrease (inhibition) [10] was 62.7% (active), the viability decrease (inhibition) [11] was 37.8% (inactive) and the fold change [12, 17] was 0.848 (inactive) and 0.895 (inactive). For the same compound, the fold change [12, 18] was 0.76 and 0.344, the cell count [12, 19] was 7540 and 9920 and the cell count [12, 20] was 8900 and 11100. The z-score [13, 21] was -0.284 (inactive) and -0.0947 (inactive) and -0.415 (inactive), the z-score [13, 22] was -0.307 and 0.166 and -0.508 and the z-score [15] was -1.71 (inactive).

With `NS(=O)(=O)c1cc2c(cc1Cl)NC(CC1CCCC1)NS2(=O)=O` (stereo not drawn) the survival [2] was 5.92 (inactive), the parasite load remaining [3] was 80.8% (inactive) and the viability [3] was 73%. The nuclear beta-catenin stimulation ([4]; at 10 µM) was -0.9% (inactive), the nuclear beta-catenin stimulation ([4]; stimulation, at 2 µM) was -1.5% and the insulin secretion stimulation [5] was 4.2% (inactive). The viability decrease [6] was 1% (inactive), the tube area decrease [7] was 35.3% (inactive) and the GLP1 secretion stimulation [8] was 3.4% (inactive). For the same compound, the inhibition of viability [9] was 1.1% (inactive), the viability decrease (inhibition) [10] was -15.3% (inactive) and the viability decrease (inhibition) [11] was -0.6% (inactive). For the same compound, the fold change [12, 17] was 0.993 (inactive), the fold change [12, 18] was 0.594 and the cell count [12, 19] was 9530. For the same compound, the cell count [12, 20] was 9590, the z-score [13, 21] was 0.486 (inactive) and the z-score [13, 22] was -0.891.

In the case of `CCCCc1cc2ccccc2c(OCCN(C)C)n1`, the survival [2] is reported as 4.17 (inactive), the parasite load remaining [3] is reported as 105% (inactive) and 71.5% (inactive) and the viability [3] is reported as 105% and 79.9%. The nuclear beta-catenin stimulation ([4]; at 10 µM) was 0.2% (inactive), the nuclear beta-catenin stimulation ([4]; stimulation, at 2 µM) was -0.1% and the insulin secretion stimulation [5] was 4.6% (inactive). The viability decrease [6] was -84.3% (inactive), the tube area decrease [7] was 15.9% (inactive) and the GLP1 secretion stimulation [8] was 3.1% (inactive). For the same compound, the inhibition of viability [9] was 22.3% (inactive), the viability decrease (inhibition) [10] was 72.1% (active) and the viability decrease (inhibition) [11] was -3.7% (inactive). For the same compound, the fold change [12, 17] was 0.931 (inactive), the fold change [12, 18] was 1.26 and the cell count [12, 19] was 6620. For the same compound, the cell count [12, 20] was 7110, the z-score [13, 21] was 0.0733 (inactive) and the z-score [13, 22] was 0.0128.

In the case of `CN1CCCN(C(c2ccccc2)c2ccc(Cl)cc2)CC1` (stereo not drawn), the fluorescence slope change [1] is reported as 122% (active), the survival [2] is reported as 4.08 (inactive) and the parasite load remaining [3] is reported as 48.8% (inactive) and 98.3% (inactive). The viability [3] was 42.5% and 88%, the nuclear beta-catenin stimulation ([4]; at 10 µM) was 3.7% (inactive) and the nuclear beta-catenin stimulation ([4]; stimulation, at 2 µM) was 1.3%. For the same compound, the insulin secretion stimulation [5] was 2.9% (active), the viability decrease [6] was 96% (active) and the tube area decrease [7] was 38.7% (inactive). The GLP1 secretion stimulation [8] was 13.9% (inactive), the inhibition of viability [9] was 96.5% (active) and the viability decrease (inhibition) [10] was 122% (active). For the same compound, the viability decrease (inhibition) [11] was 71% (active), the fold change [12, 17] was 0.886 (inactive) and the fold change [12, 18] was 1.48. The cell count [12, 19] was 7610, the cell count [12, 20] was 8580 and the z-score [13, 21] was -0.68 (inactive). It also gave a z-score [13, 22] of 0.377.

In the case of `O=C(O)c1ccc[n+]([O-])c1`, the nuclear beta-catenin stimulation ([4]; at 10 µM) is reported as -0.8% (inactive), the nuclear beta-catenin stimulation ([4]; stimulation, at 2 µM) is reported as 2% and the insulin secretion stimulation [5] is reported as -0.6% (inactive). For the same compound, the viability decrease [6] was -4.35% (inactive), the tube area decrease [7] was 11.3% (active) and the GLP1 secretion stimulation [8] was 0% (inactive). The inhibition of viability [9] was -1.7% (inactive), the viability decrease (inhibition) [10] was 14.2% (inactive) and the viability decrease (inhibition) [11] was -2.85% (inactive). For the same compound, the fold change [12, 17] was 0.936 (inactive), the fold change [12, 18] was 0.969 and the cell count [12, 19] was 8660. For the same compound, the cell count [12, 20] was 9250 and the remaining NAD [16] was 10 nM (inactive).
